Bioassay records from PubChem.
Most compounds without a hit are left out; they make up all but 0.17% or so of the library.
B2AR arrestin: agonists driving beta-arrestin recruitment to human beta2-adrenergic receptor. hit rate 0.02% among 330,000. AID 492947. Potency, µM (top dose mostly 46.1 µM), for the others: at the highest dose activation, hits mostly activators. beta-arrestin recruitment to beta2AR, cell-based reporter. P07550;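 further: 0% = DMSO controls and full agonism = EC100 isoproterenol or metaproterenol; nearly all actives have a fitted effect of over 65% in size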
MmCpn inh: inhibitors of Methanococcus maripaludis chaperonin TRiC (MmCpn). purified Mm-Cpn ATPase, ADP Transcreener TR-FRET. Potency, µM (series often up to 76.9 µM), for the others: top-dose activity, negative = inhibition, usual class: inhibitors. hit rate 0.031% among 330,000. AID 504842; further: on the % scale 0 is the no-effect control and ±100 the full control effect; nearly all actives have a fitted effect of over 80% in size
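Purified archaeal Mm-CPN (25nM final) preincubated 10 min at 37degC with compound, then 10uM ATP for 30 min at 37degC; ADP measured by HTRF Transcreener TR-FRET; buffer 30 mM TRIS pH 7.4, 100mM KCl, 5mM MgCl2, 1mM DTT.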
Apoferritin bind: binds horse apoferritin like a general anesthetic; Potency, µM (titrated, usually from 77.5 µM), for inactives: at the top dose activity change, negative = displacement, actives largely listed as inhibitors; P02791; AID 485281; hit rate 0.074% among 350,000; apoferritin/1-aminoanthracene competitive binding, fluorescence; further: on the % scale 0 is the no-effect control and ±100 the full control effect; nearly all actives have a fitted effect of over 20% in size
Target sequence (P02791 2-175 limits assumed): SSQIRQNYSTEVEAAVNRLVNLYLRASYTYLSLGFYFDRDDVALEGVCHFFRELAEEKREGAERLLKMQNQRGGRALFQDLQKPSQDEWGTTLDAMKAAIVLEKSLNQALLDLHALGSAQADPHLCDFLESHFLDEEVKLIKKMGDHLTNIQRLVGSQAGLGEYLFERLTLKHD
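Horse-spleen apoferritin (10 uM) was mixed with 50% saturated 1-aminoanthracene in PBS, exposed to compounds for 10 min at room temperature, and read for fluorescence (ex 380 nm, em 535 nm). Competitive displacement was fitted with a four-parameter Hill equation.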
GRP78 ERSR act: induces the endoplasmic reticulum stress response in human glioma cells; U87-MG GRP78 promoter luciferase reporter, 16 h; Potency, µM, for the others: top-dose activation, actives largely listed as activators; hit rate 0.02% among 420,000; AID 602332; further: series mostly up to about 76 µM; % of control where 0% means no effect; nearly all actives have a fitted effect of over 35% in size
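ERSR induction read as luciferase luminescence (Bright-Glo, 10 min at room temperature) in stably transfected human U87-MG glioma cells exposed to compounds for 16 h, using GRP78 as sensor.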
Pin1 inhibitor: inhibitors of human Pin1; Q13526; Pin1 FP peptide displacement, HiFluor488, 10 min; Potency, µM (highest dose often 115 µM), inactives show at the highest dose activity, negative = inhibition, actives largely listed as inhibitors; hit rate 0.009% among 390,000; AID 504891; active means well fitted inhibition curve with a large enough effect in the polarisation, with a control signal flat, not every such curve was filed as active; inconclusive means small, poorly fitted or top-dose-only effect, or effect the other way, or a change in a side signal; inactive means no such curve, though single readings can be large or run the other way; the % refers to the polarisation; further: on the % scale 0 is the no-effect control and ±100 the full control effect
Target sequence (Q13526 whole entry, looked up): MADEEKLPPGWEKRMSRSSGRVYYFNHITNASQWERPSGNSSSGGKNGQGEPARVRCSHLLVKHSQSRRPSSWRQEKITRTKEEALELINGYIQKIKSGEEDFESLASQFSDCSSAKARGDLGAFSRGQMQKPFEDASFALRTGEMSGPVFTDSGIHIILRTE
RGS4 inh: inhibitors of human regulator of G protein signaling 4. Transcreener GDP fluorescence polarization, RGS4-accelerated GTP hydrolysis. P49798. AID 504845. Potency, µM (series often up to 114 µM), inactives show at the highest dose activity change, negative = inhibition, hits mostly inhibitors. hit rate 0.039% among 390,000; further: on the % scale 0 is the no-effect control and ±100 the full control effect; nearly all actives have a fitted effect of over 75% in size
Target sequence (P49798 whole entry, looked up): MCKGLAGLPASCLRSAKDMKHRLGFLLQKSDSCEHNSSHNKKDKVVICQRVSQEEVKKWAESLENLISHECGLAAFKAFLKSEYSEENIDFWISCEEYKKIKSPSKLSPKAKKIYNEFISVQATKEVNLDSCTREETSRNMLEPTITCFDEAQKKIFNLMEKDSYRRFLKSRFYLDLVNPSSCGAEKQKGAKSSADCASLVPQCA
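MLSMR compounds (23 nl, pin-transferred) preincubated 10 min at room temperature with a 500nM (2x) first reagent, then RGS4 at 900nM (2x) plus Transcreener GDP mix added; fluorescence polarization (620/688 nm) read before and after 90 min at 30 °C.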
The depositor's hits bear a star; ? = inconclusive; . = no result shown; ! = not confirmed by another sample; [ ] = another dose, or the depositor's remark. Unless noted, the call rests on the fitted dose curve; in most records, active means well fitted curve in the direction sought with a large enough effect; inconclusive means small, poorly fitted or top-dose-only effect, or another doubt; inactive means no such curve, though single readings can be large; an effect the other way counts as inactive or inconclusive. Potency means the concentration at half of the fitted maximal effect.

SMILES	B2AR arrestin	MmCpn inh	Apoferritin bind	GRP78 ERSR act	Pin1 inhibitor	RGS4 inh
COc1cc([N+](=O)[O-])c2ncsc2c1	0%	-2%	-12%	-2%	-7%	-18%
COc1ccc(-c2ccc3ncnc(NCc4nc(C)cs4)c3c2)cc1OC	.	.	.	.	-3%	.
CC1CCc2c(sc3nn[nH]c(=O)c23)C1 (stereo not drawn)	-1%	-1%	25µM*	-1%	-1%	-46%
CCOc1ccccc1N=NC1C(=O)N(C(N)=S)N=C1C (stereo not drawn)	1.1µM*	-2%	-4%	-3%	-17%	-26%
CCCCCCCCCCCCCCCC(=O)NCC(COP(=O)([O-])OCC[N+](C)(C)C)OCC (stereo not drawn)	.	.	.	-6%	.	21µM*
COc1cccc(CNc2ccc3nc(-c4ccc(N)cc4)c(OC)n3n2)c1	.	.	-23%	-2%	.	38µM*!
NC(=O)C1CCN(c2ncc(-c3ccc(Br)cc3)s2)CC1	.	.	.	.	2%	.
O=C(NCc1ccc(F)cc1)n1c(-c2ccccc2)c(P(=S)(c2ccccc2)c2ccccc2)c2ccccc21	.	.	.	.	30%	.
Cc1ccc(CNC(=S)N(C)C)cc1	0%	-2%	-5%	-3%	4%	-2%
COc1ccc(C2=NN(C(=S)Nc3ccccc3)C(c3ccccc3)C2)cc1 (stereo not drawn)	-1%	-24%	148%	0%	15%	-6%
O=C(CCC(=O)c1ccc(Cl)cc1)OCC(=O)c1ccccc1	0%	-2%	13µM*	-3%	3%	3%[11.4 µM]
Oc1c(Cl)cc(CN2CCOCC2)c2cccnc12	3%	-2%	.	-3%	-4%	-33%
COc1ccccc1-c1sc2ccccc2c1-c1ccccc1OC	0%	56µM*	.	-5%	7%	-13%
COc1cc(C2CC(=O)Oc3ccc(O)cc32)cc(OC)c1OC (stereo not drawn)	.	.	4%[110 µM]	50µM*	.	.
COC(=O)C1=C(C)NC(C)=C(C(=O)OCCSc2ccccc2)C1C (stereo not drawn)	.	.	306%	-2%	.	38µM*
CC(C)(C)c1cc(O)c(C(C)(C)C)cc1O	.	.	-10%	40µM*!	.	.
CSc1nc(N)c2ncn([C@@H]3O[C@H](COP(=O)(O)OP(=O)(O)O)C(O)[C@H]3O)c2n1 (stereo partly drawn)	.	.	.	-1%	.	0.53µM*
CCCCCCCCc1ccc(-c2ccc(C(=O)O)cc2)cc1	.	.	-16%	-4%	.	21µM*
CSc1nc2sc3c(c2c(=O)[nH]1)CCC(C)C3 (stereo not drawn)	0%	1%	-4%	3%	3%	5%
CN(C)CCCN(C(=O)c1ccc(S(=O)(=O)N2CCCCCC2)cc1)c1nc2cc3c(cc2s1)OCO3	.	.	.	-6%	.	.
NC(=O)C1CCN(c2nnc(-c3ccc(Br)cc3)s2)CC1	.	.	.	.	-2%	.
O=C(O)CCNc1ccc(NCCC(=O)O)c2c1C(=O)c1ccccc1C2=O	0%	45µM*	-8%	-10%	?	-126%
CCC(NC(C)C)C(O)c1ccc(O)c(O)c1 (stereo not drawn)	3.2µM*	1%[15.4 µM]	2%	-3%	-15%	?
O=C(CNC(=O)c1cccs1)OCC(=O)c1ccc2ccccc2c1	0%	-2%	14µM*	-4%	-6%	-8%
CCCCc1cc(O)c(CCCC)c(O)c1	0%	2%	?	22µM*	-5%	-28%
SMILES	B2AR arrestin	MmCpn inh	Apoferritin bind	GRP78 ERSR act	Pin1 inhibitor	RGS4 inh
COC(=O)c1ccc(/C=N/OCC(=O)NC2CCCCCCC2)cc1	0%	-7%	7.9µM*	0%	-17%	-12%
O=C(CSCCO)Nc1ccc(C2CCCCC2)cc1	-1%	0%	7.1µM*	9%	1%	3%
CC(C)CC(OC(=O)CNC(=O)c1ccccc1)C(=O)Nc1cc(C(F)(F)F)ccc1Cl (stereo not drawn)	.	.	.	.	0%	.
COc1ccccc1-c1sc2ccccc2c1-c1ccc2c(c1)OCCO2	-1%	20µM*	.	0%	0%	1%
O=C(NCCCCc1ccccc1)C1CCN(c2nc(-c3ccc(Br)cc3)cs2)CC1	.	.	.	.	41%	.
CC(C)(C)c1ccc(C(=O)NC(=S)NNC(=O)c2cccs2)cc1	-1%	1%	-15%	14µM*	2%	-35%
CC1(C)C(=O)OC(C(=O)c2ccc(C(C)(C)C)cc2)C(C)(C)C1=O (stereo not drawn)	0%	1%	20µM*	0%	-5%	-23%
O=C(Oc1c(CN2CCOCC2)cc(Cl)c2cccnc12)c1ccccc1	?	-4%	-11%	-1%	-7%	-17%
COC(=O)c1c(-c2ccc(OC)cc2)sc2cc3c(cc12)OCO3	-1%	50µM*	.	2%	?	9%
CC[C@H](NC(C)C)[C@H](O)c1ccc(O)c2[nH]c(=O)ccc12	.	.	3%	-5%	.	24µM*!
Nc1ncnc2c1ncn2C1OC(COP(=O)(O)O)C(O)C1O (stereo not drawn)	0%	0%	-1%	-2%	-15%	-19%
CCCC(C)NS(=O)(=O)c1ccccc1 (stereo not drawn)	-2%	0%	?	-3%	-2%	-16%
O=C1CCc2cc(S(=O)(=O)Nc3cccc4ccccc34)ccc2N1	.	.	.	.	1%	.
O=S1(=O)N=C(Oc2ccc(C(F)(F)F)cc2)c2ccccc21	.	.	.	.	-2%	.
COc1ccc(/C=C/c2ccc3c(Br)ccc(O)c3n2)cc1	0%	-18%	-6%	-2%	1%	-7%
Cc1ccccc1NC(=O)C(Cl)=C(Cl)Cl	0%	1%	?	35µM*	4%	5%
Cc1ccc(Cl)cc1N1CCN(C(=O)Cc2c(C(=O)O)[nH]c3ccc(Cl)cc23)CC1	0%	1%	-14%	32µM*	.	-30%
N#Cc1nc(Nc2cc(F)cc(F)c2)c2ncn(CCCN3CCCC3)c2n1	.	.	.	.	7%	.
COc1cc(-c2ccc3ncnc(NCCc4cnc[nH]4)c3c2)cc(OC)c1OC	.	.	.	.	7%	.
CCOC(=O)C1CCN(Cc2ccc(OC)c(C)c2OC)CC1	0%	1%	-10%	-6%	-10%	14%
